# Only some compounds are listed: those with a hit (about 1.2% of all), similar ones and a draw of the others.
# NPR2 activator – GC-B (human) receptor activation. HEK293-GC-B cells, CNP EC30, cGMP TR-FRET; 0% at EC30 CNP, 100% saturating CNP. activation, % at 10 µM. 0.11% of 370,000 active. AID 1920062;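 active = activation at 10 µM reaching about 35% in either raw or pattern-adjusted values, limit read from the data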
# Target sequence (P20594 whole entry, looked up): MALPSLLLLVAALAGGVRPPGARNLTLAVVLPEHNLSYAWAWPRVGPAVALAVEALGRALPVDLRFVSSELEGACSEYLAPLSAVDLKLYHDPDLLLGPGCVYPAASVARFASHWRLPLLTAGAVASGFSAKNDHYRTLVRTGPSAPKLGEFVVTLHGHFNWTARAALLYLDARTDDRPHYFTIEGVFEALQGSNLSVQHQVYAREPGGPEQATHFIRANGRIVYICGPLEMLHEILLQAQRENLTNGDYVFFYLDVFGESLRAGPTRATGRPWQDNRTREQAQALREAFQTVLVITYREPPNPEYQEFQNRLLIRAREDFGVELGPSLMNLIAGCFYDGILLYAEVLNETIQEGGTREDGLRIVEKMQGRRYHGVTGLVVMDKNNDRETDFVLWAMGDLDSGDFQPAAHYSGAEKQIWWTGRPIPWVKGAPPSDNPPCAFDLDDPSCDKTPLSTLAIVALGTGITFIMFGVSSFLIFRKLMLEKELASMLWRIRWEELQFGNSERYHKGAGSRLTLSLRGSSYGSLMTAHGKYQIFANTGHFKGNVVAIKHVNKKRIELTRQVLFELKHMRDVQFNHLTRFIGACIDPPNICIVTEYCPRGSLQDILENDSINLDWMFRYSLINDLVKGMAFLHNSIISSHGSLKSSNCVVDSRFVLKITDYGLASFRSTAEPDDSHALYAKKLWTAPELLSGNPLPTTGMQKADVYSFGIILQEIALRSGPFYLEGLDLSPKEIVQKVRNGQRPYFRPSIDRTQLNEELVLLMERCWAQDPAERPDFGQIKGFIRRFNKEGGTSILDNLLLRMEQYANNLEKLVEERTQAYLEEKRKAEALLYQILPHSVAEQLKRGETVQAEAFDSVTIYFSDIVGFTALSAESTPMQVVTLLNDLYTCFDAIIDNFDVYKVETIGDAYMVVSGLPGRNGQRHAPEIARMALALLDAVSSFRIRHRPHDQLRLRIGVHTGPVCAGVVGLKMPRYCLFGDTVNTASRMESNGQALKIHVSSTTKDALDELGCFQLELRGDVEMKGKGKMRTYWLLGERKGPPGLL
# GC-A act – GC-A (human) enzyme activation; 0.14% of 370,000 active; AID 1671463; HEK293 GC-A cells, cGMP TR-FRET, EC30 ANP; 0% at EC30 ANP, 100% saturating ANP; activation, % at 10 µM; in the data active = activation above about 40%
# PLCb3 inh – PLC-beta3 (human) inhibition, primary screen; Q01970; Purified PLC-beta3, fluorogenic substrate, fluorescence; inhibition, % at 12.2 µM; 0.18% of 370,000 active; in the data active = inhibition above about 11%;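 also: 0% = median of compound wells on plate and 100% = full blocker control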
# PLCg1 inh – PLC-gamma1 (human) inhibition, primary screen | P19174 | 0.84% of 370,000 active | AID 720700 | inhibition, % at 12.2 µM | purified PLC-gamma1, fluorogenic substrate, fluorescence
# PLCgamma1 ctr – PLC-gamma1 inhibition, counter-screen for PLC-beta3 hits. shares compounds with PLCg1 inh. purified PLC-gamma1, fluorogenic substrate, fluorescence. inhibition, % at 12.3 µM. 3.1% of 3,300 active. AID 743258
# PLCbeta3 conf – human PLC-beta3 inhibition, confirmation | shares compounds with PLCg1 inh | purified PLC-beta3, fluorogenic substrate fluorescence | 1% of 3,300 active | inhibition, % at 12.3 µM; in the data active = inhibition above about 11%
# An asterisk follows results filed as active; x = not tested or not shown. Rule as the data show it, unless noted: active = inhibition above about 9.5%; inactive = the rest.
SMILES,NPR2 activator,GC-A act,PLCb3 inh,PLCg1 inh,PLCgamma1 ctr,PLCbeta3 conf
COC(=O)C1C(c2ccccc2)C(C(=O)N2CCOCC2)C1c1ccccc1 (stereo not drawn),0.8,4.5,15.3*,-1.1,-2.0,2.8
CC(OC(=O)CCCCCN=C1NS(=O)(=O)c2ccccc21)C(=O)Nc1cc(Cl)cc(Cl)c1 (stereo not drawn),-1.6,-8.4,5.7,9.7*,1.4,0.0
Oc1ccc(C[C@@H]2CNCCN2CCCCC2CCCCC2)cc1,-7.2,3.2,14.2*,9.2,2.8,2.5
Cc1ccccc1-c1cc(C(=O)NCc2ccc(OC(F)(F)F)cc2)n(CC2CC(c3cccnc3)=NO2)n1 (stereo not drawn),7.1,0.9,1.1,11.4*,-3.2,-8.0
Nc1c(-c2ccccc2)cnc2cc(-c3ccccc3)nn12,-5.8,-6.3,0.7,0.6,x,x
CCOC(=O)c1ccc(-c2ccc(N3C(c4ccsc4)=Cc4ccc(F)cc4C3c3c[nH]c4ccc(C#N)cc34)cc2)cc1F (stereo not drawn),1.0,-0.3,-399.3,-326.8,x,x
CCN(C(=O)CSc1nc2c(cnn2-c2ccccc2)c(=O)[nH]1)C1CCS(=O)(=O)C1 (stereo not drawn),0.0,0.7,6.4,9.7*,3.6,3.6
O=S1(=O)CCN(Cc2ccc(Cl)cc2)CC1,1.8,2.4,10.3,14.2*,-7.9,-3.2
CC(C)C[C@@H](NC(=O)OC(C)(C)C)C(=O)N1O[C@]23C=C[C@]14C[C@@H](O)CC[C@]4(C)C2CC[C@]1(C)[C@@H]([C@H](C)/C=C/[C@H](C)C(C)C)CC[C@H]13 (stereo partly drawn),0.2,7.9,1.2,1.7,x,x
CCOC(=O)CSc1nnc(NC(=O)c2cccc([N+](=O)[O-])c2)s1,-3.3,2.2,12.8*,4.8,-3.1,0.2
CCOC(=O)C1CCN(Cc2ccc(O)c(OC)c2)CC1,-1.1,4.6,2.6,12.0*,-1.3,0.0
CCCN(C(=O)CSc1nc2c(cnn2-c2ccccc2)c(=O)[nH]1)C1CCS(=O)(=O)C1 (stereo not drawn),-2.6,0.1,-0.2,-2.4,x,x
CC1CCCCC12NC(=O)N(CC(=O)Nc1ccc(Cl)c(S(=O)(=O)N3CCOCC3)c1)C2=O (stereo not drawn),2.1,-4.6,-7.6,-0.2,x,x
CCNC(=O)NS(=O)(=O)c1cnccc1Nc1cccc(Cl)c1,-2.2,0.3,-2.7,-2.0,x,x
CN1C(C(=O)Nc2cccc(O)c2)=CC(c2cccs2)=NS1(=O)=O,-6.9,-0.7,6.0,10.4*,6.6,2.7
O=C(Nc1cccc(Cl)c1)Nc1nnc([C@H]2C[C@H](O)[C@@H](CO)O2)s1,2.7,3.5,-0.4,-2.6,x,x
COC(=O)C1=C(C)N(Cc2cccc(C(F)(F)F)c2)C(=NCc2ccc(C(F)(F)F)cc2)NC1c1ccc(C(F)(F)F)cc1 (stereo not drawn),1.9,-6.8,7.8,12.8*,5.3,4.7
COc1ccc(-c2noc3c2-c2nc(-c4ccc(Br)cc4)sc2CC3)cc1,-7.8,-1.3,2.6,14.0*,-10.2,-7.5
Cc1nc(SCC(=O)NCCN2C(=O)CSC2=O)nc(C)c1C,0.7,1.7,-5.3,4.1,x,x
CC(=O)Nc1ccc(NC(=O)C(C)OC(=O)CCN=C2NS(=O)(=O)c3ccccc32)cc1 (stereo not drawn),0.1,2.2,-3.8,-2.2,x,x
Cc1cc(NC(=O)CSc2nnc3c4c(C)c(C)sc4ncn23)no1,-2.1,9.5,11.8*,-6.0,-3.6,-2.2
CC(=O)Nc1ccc(-c2csc(NC(=O)C3CSC4(C)CCC(=O)N34)n2)cc1 (stereo not drawn),-4.5,-1.1,-59.6,-45.5,x,x
COC(=O)NCc1ccc(Cl)c(Cl)c1,-5.6,-6.6,2.2,11.6*,-7.5,-2.8
COC(=O)CSc1nc(SCc2ccccc2Cl)nc2c1CCCC2,3.6,-3.1,-0.1,1.1,x,x
Cc1ccc2nsnc2c1S(=O)(=O)NCCc1c(C)[nH]c2ccc(F)cc12,-3.8,-1.9,8.1,10.2*,-0.7,-2.7
SMILES,NPR2 activator,GC-A act,PLCb3 inh,PLCg1 inh,PLCgamma1 ctr,PLCbeta3 conf
CCOc1ccc(C2c3[nH]c4ccccc4c3C[C@H]3C(=O)N(C4CC4)CC(=O)N23)cc1OC (stereo partly drawn),-5.0,3.4,-8.4,-1.8,x,x
CC(C)(C)S(=O)N1Cc2ccc(CO)cc2[C@H]1CCO (stereo partly drawn),3.7,4.6,-0.9,-1.6,x,x
Cn1c(=O)c2ccccc2n(CC(=O)NCCC2=CCCCC2)c1=O,-7.4,-1.4,-5.0,-3.8,x,x
CCC(CC)c1nnc(NC(=O)c2cc(C(=O)OC)cc([N+](=O)[O-])c2)s1,-0.1,1.9,-0.1,11.8*,-4.3,-1.9
N=c1n(N)c2ccccc2n1CC(=O)c1ccc(Br)cc1,-2.8,-6.5,-8.2,-3.3,x,x
CC(C)C(CCNC1CCN(C)CC1)c1ccc(Cl)cc1 (stereo not drawn),-11.1,-31.0,4.7,3.3,x,x
COc1c(OC(C)=O)ccc(/C=C/c2ccc3cccc(OC)c3n2)c1[N+](=O)[O-],-0.7,-0.9,2.6,4.2,x,x
Cc1cc(=O)c2n(Cc3ccccc3Cl)nc[n+]2[nH]1,3.7,1.5,0.7,14.2*,-2.6,-0.9
CCOc1ccc(N(C(=O)c2ccc(S(=O)(=O)N3CCCC3)cc2)C2C=CS(=O)(=O)C2)cc1 (stereo not drawn),2.9,-0.4,-5.8,1.1,x,x
O=C(NCCc1ccccc1)C(=O)NN=C1CCCC1,6.9,-2.8,2.6,9.7*,-3.0,-1.5
CCN(CC)C1CCN(C(=O)c2cc(COc3ccccc3SC)on2)C1 (stereo not drawn),2.5,11.5,-8.8,10.0*,-6.0,-4.2
CN(C)S(=O)(=O)c1cccc(C(=O)NCC(C)(C)CNC(=O)c2cccc(S(=O)(=O)N(C)C)c2)c1,-2.5,-0.1,-2.2,9.9*,7.9,1.7
COc1ccc(C(=O)N/C(=C\c2cn(S(=O)(=O)N(C)C)c3ccccc23)C(=O)NCCCn2ccnc2)cc1,0.9,4.3,-4.5,1.7,x,x
CCOC(=O)[C@@H]1CCNC[C@@H]1c1ccccc1,-2.1,0.2,-0.5,0.6,x,x
COC(=O)c1cn(C)c2ccc(S(=O)(=O)N3CCCCC3)cc2c1=O,1.4,1.7,5.4,12.0*,7.7,2.4
Cc1cccc(N=Nc2c(N)n[nH]c2-c2ccc(Cl)cc2)c1,-5.8,-0.2,9.6,11.2*,8.0,5.5
Oc1ccc(/C=N/N2CCN(c3ccccn3)CC2)cc1,1.8,-0.8,-3.7,0.6,x,x
CCOC(=O)C1=C(COC(=O)c2ccc(OC(C)C)cc2)NC(=O)NC1C (stereo not drawn),3.0,8.8,-2.2,-1.9,x,x
O=C(NCc1ccc(Cl)cc1)C1CCC(=O)N(C2CC2)C1 (stereo not drawn),4.9,2.0,-4.4,0.5,x,x
C[C@@H]1CC=C[C@@H]2[C@H]1C(=O)N(Cc1ccccc1)[C@H]2c1cccc(Br)c1,-14.0,-14.5,4.4,11.7*,0.4,0.1
Cc1[nH]n(-c2ccccc2)c(=O)c1C(c1ccc(O)c([N+](=O)[O-])c1)c1c(C)[nH]n(-c2ccccc2)c1=O,1.9,15.8,9.6,22.2*,-3.0,-1.5
c1ccc(-c2cc3c(N4CCN(c5ccccc5)CC4)ncnc3s2)cc1,-1.9,1.4,-54.2,-53.1,x,x
OCCC1CN(Cc2cccc3nonc23)CCN1Cc1ccsc1 (stereo not drawn),5.9,-2.0,3.2,10.5*,1.4,0.2

# Assay outcomes from PubChem BioAssay.
